Records with an inconclusive call do not appear. Entries that show only a call come without a potency. Calls of active or inactive are those of the source. Calls come from the whole dose curve; as a rule, active = well fitted inhibition curve with a large enough effect; inconclusive = small, poorly fitted or top-dose-only effect; inactive = no such curve, though single readings can be large or run the other way.
Potency is the fitted concentration of half-maximal effect.

This assay is described as follows: Confirmatory qHTS for Identification of Small Molecule Inhibitors of Huntingtin Promoter Activity. Note: nearly all actives have a fitted effect of over 65% in size. Conditions: HEK293 HTT promoter firefly luciferase reporter, 24 h; series mostly up to 57.5 µM. In outline:
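Plated reporter HEK293 cells (24 h) received library compounds at up to 57.5 uM final or 50 uM PTC124, incubated 24 h at 37C; firefly luciferase luminescence was then recorded with Dual-Glo reagent.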
For orientation: In qHTS, concentration-response curves come from the screen itself.
Consider `O=C(Cc1ccccc1)Nc1cccc(-c2cn3cccnc3n2)c1`, for which the Potency result is “inactive”.
As to `O=C(Nc1cccc(Cl)c1)c1c(NC(=O)C(F)(F)F)sc2c1CCCC2`, the Potency is 4260 nM (active).
Under `COc1cc(C[C@@H](CO)[C@H](CO)Cc2ccc(O)c(OC)c2)ccc1O` stands “inactive”.
With `C[n+]1cc2c3c(ccc2c2ccc4cc5c(cc4c21)OCO5)OCO3`, the Potency was 5860 nM (active).
Regarding `COc1ccc(C(=O)Nc2cccc(-c3cn4ccsc4n3)c2)c(OC)c1`, the Potency result was “inactive”.
Under `CCc1ccc2c(c1)-c1ccccc1S(=O)(=O)N2CC(=O)N1CCC(C)CC1` stands “inactive”; under `Cc1ccc(CN(C(=O)COc2cccc(Cl)c2)c2ccccn2)o1`, “inactive”; under `COc1ccc(S(=O)(=O)Nc2cc(-c3cn4ccc(C)cc4n3)ccc2C)cc1OC`, “inactive”.
The entry for `COc1ccc(-c2ccc3ncc4c(c3c2)n(-c2ccc(N3CCNCC3)c(C(F)(F)F)c2)c(=O)n4C)cn1` is “inactive”; for `COc1ccc(-c2noc(N3CCC(C(=O)N4CCN(c5cccc(OC)c5)CC4)CC3)n2)cc1` it is 1350 nM (active); for `Cc1csc2nc(COC(=O)c3ccccc3NC(=O)c3ccccc3Cl)cc(=O)n12` it is “inactive”.
The entry for `CCc1ccc(NC(=O)Nc2cn(C)c(=O)c3ccccc23)cc1` is “inactive”; for `Cc1ccc(C)c(OCCCC(C)(C)C(=O)O)c1` it is “inactive”.
`Cn1c(=O)n(C)c2cc(NS(=O)(=O)c3ccccc3)c(NCc3ccccc3)cc21`: the Potency entry is “inactive”.
Take `Cc1ccc(C)c(-n2nnc(C(=O)Nc3ccc(Br)cc3)c2C)c1`: the Potency result was “inactive”.
Under `Cc1cc(C)c(Cn2c3ccccc3c3cnn(CC(=O)N4CCCCC4)c(=O)c32)c(C)c1` stands “inactive”.
The figure for `Cc1cc(C)c(NS(=O)(=O)c2ccc(-c3cnc(C4CC4)o3)cc2)c(C)c1` is 675 nM (active); for `CSc1ccc(/C=C/c2nc3ccccc3n2S(=O)(=O)c2ccc(F)c(C)c2)cc1` it is “inactive”; for `CC(=O)Nc1ccc(S(=O)(=O)Nc2cc(-c3cn4ccccc4n3)ccc2C)cc1` it is “inactive”.
The entry for `O=C(NCc1cccs1)c1ccc(Cn2c(SCc3ccc(F)cc3)nc3cccnc32)cc1` is “inactive”; for `CCCS(=O)(=O)NCCc1sc2nc(-c3ccc(F)cc3)nn2c1C` it is “inactive”.
For the molecule `N#CC[C@H](C1CCCC1)n1cc(-c2ncnc3[nH]ccc23)cn1`, the Potency entry is “inactive”.
As for `COc1ccc(-c2nc(N3CCOCC3)c3sc(CN(C)c4ncc(C(=O)NO)cn4)cc3n2)cn1`, the Potency result was “inactive”.

The values above are taken from PubChem BioAssay AID1508621 (National Center for Advancing Translational Sciences (NCATS), 2021).
